Shown are actives, neighbours in structure and some others; about 21% of the full set was active somewhere.
DT40 TDP1 no CPT = qHTS for Inhibitors of human tyrosyl-DNA phosphodiesterase 1 (TDP1): qHTS in cells in absence of CPT; Potency, µM (series often up to 46.2 µM), hits mostly inhibitors; DT40 Tdp1-/- hTDP1 cells, no CPT, ATP luminescence, 48 h; AID 686978, 2013; 420,000 compounds, 15% hits; also: nearly all actives have a fitted effect of over 55% in size
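Chicken DT40 Tdp1-/- cells complemented with human TDP1, screened without camptothecin (DMSO vehicle only), 400 cells/well. Compounds pin-transferred, cells incubated at 37 °C for at least 48 hr. Growth read as ATP-dependent luminescence (CellTiter-Glo, 30 min at RT).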
IL-1B inflam inh = inflammasome signaling inhibition, IL-1 beta readout | THP-1 LPS/ATP IL-1B secretion, AlphaLISA, 16 h; stronger effect = lower value | activity change, % at 57.5 µM | 360,000 compounds, 4.7% hits; in the data active = activity change below about -50%; inconclusive = mostly about -30% to -49%
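THP-1 cells pretreated 1 hr with compounds (up to 57.5 uM final), then stimulated with LPS (250 ng/mL final) plus ATP (1.25 mM final); secreted IL-1B measured by AlphaLISA after 16 hr, decreased signal indicating inhibition.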
Gal4-VP16 FLuc = inhibits Gal4-VP16 luciferase reporter, ROR gamma counter-screen; Drosophila S2 Gal4-VP16 UAS-luciferase, luminescence, 20 h; Potency, µM (top dose mostly 53.6 µM), most hits filed as inhibitors; 310,000 compounds, 3.5% hits;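 also: Gal4-VP16 expression switched on by copper sulfate through the metallothionein promoter; nearly all actives have a fitted effect of over 50% in size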
RORg inh = inhibitors of mouse ROR gamma transcriptional activity | P51450 | Drosophila S2 Gal4-RORgamma UAS-luciferase reporter, 20 h | Potency, µM (titrated, usually from 53.6 µM), actives largely listed as inhibitors | 310,000 compounds, 5.4% hits; also: nearly all actives have a fitted effect of over 60% in size
Target sequence (P51450 whole entry, looked up, the tested form may be a part): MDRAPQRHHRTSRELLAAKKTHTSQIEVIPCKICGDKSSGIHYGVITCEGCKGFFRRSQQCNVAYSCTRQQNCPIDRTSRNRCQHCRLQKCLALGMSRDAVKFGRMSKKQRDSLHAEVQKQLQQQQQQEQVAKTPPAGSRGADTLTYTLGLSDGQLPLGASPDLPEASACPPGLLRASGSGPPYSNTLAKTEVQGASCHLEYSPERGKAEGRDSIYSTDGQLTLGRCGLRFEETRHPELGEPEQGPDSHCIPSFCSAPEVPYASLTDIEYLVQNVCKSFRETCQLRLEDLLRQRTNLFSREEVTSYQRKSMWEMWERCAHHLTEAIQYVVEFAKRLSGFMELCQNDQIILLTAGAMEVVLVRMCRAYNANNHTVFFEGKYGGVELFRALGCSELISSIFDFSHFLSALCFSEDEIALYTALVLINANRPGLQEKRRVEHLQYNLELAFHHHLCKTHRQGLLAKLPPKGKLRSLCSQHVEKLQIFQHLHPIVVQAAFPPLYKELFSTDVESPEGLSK
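Using a luciferase readout, inhibitors were identified by reduced reporter activity in Drosophila cells coexpressing a copper-inducible Gal4–ROR gamma fusion and UAS-driven Photinus luciferase, incubated 20 hr after 700 uM copper sulfate.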
DT40 TDP1 CPT = DT40-hTDP1 cell growth loss with CPT; chicken DT40 Tdp1-/-;hTDP1 cells + 20 nM CPT, ATP luminescence, 48 h; Potency, µM (top dose mostly 46.2 µM), hits mostly inhibitors; AID 686979; 420,000 compounds, 12% hits; also: nearly all actives have a fitted effect of over 55% in size
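Chicken DT40 Tdp1-/- cells complemented with human TDP1, 400 cells/well, exposed to compounds plus 20 nM camptothecin for at least 48 h at 37 C; viability read as ATP content by CellTiter-Glo luminescence.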
ELG1 DNA repair = blocks ELG1-dependent DNA repair in HEK293T cells | HEK293T ELG1-luciferase reporter, luminescence, 16 h; DNA damage induced by 5-fluorouridine | Potency, µM (highest dose often 46.1 µM), actives largely listed as inhibitors | 330,000 compounds, 2.3% hits; also: nearly all actives have a fitted effect of over 55% in size
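Quantitative HTS, concentration-response format. 2,000 cells/well co-treated with 5-fluorouridine and compound, 16 hr in 5% CO2 at 37 °C; ONE-Glo luminescence read after 30 min.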
Large screens that a line does not name were inactive. Unless noted, calls follow the shape of the dose curve; as a rule, active = well fitted curve in the direction sought with a large enough effect; inconclusive = small, poorly fitted or top-dose-only effect, or another doubt; inactive = no such curve, though single readings can be large; an effect the other way counts as inactive or inconclusive.

Cc1c(C(=O)NCCc2ccc(S(N)(=O)=O)cc2)sc2nc3n(c(=O)c12)CCCC3	none (no result: IL-1B inflam inh, Gal4-VP16 FLuc, RORg inh, ELG1 DNA repair)
CC1C2C(c3ccccc3)N(C)C(=O)N(C)C2N(C)C(=O)N1C (stereo not drawn)	none
O=C(CN1CCCC1)Nc1ccc([N+](=O)[O-])cc1	none
CCC(C)NC(=O)C1(O)c2ccccc2NC(=O)N1c1ccc(C)c(C)c1 (stereo not drawn)	DT40 TDP1 no CPT inconclusive
COc1ccc(OCC(=O)Nc2cccc(-c3nc4ccccc4o3)c2)cc1	ELG1 DNA repair inconclusive
COc1cc(O)c(CC=C(C)C)c(O)c1C(=O)CCc1ccc(O)cc1	DT40 TDP1 no CPT 21µM, DT40 TDP1 CPT 21µM
CCOC(=O)c1ccc(CN(Cc2ccc(C)cc2)S(=O)(=O)c2cccc([N+](=O)[O-])c2)cc1	DT40 TDP1 no CPT inconclusive, Gal4-VP16 FLuc inconclusive
Cn1nnnc1SCCNCc1ccc(Cl)cc1	none
CN1C(=O)c2cccc(NCCCN3C(=O)c4ccccc4C3=O)c2C1=O	DT40 TDP1 CPT inconclusive
Cc1ccc(S(=O)(=O)NC(=O)C2(C)CCN2C(=O)C2(c3ccc(Cl)cc3)CCC2)nc1 (stereo not drawn)	DT40 TDP1 CPT inconclusive (no result: Gal4-VP16 FLuc, RORg inh, ELG1 DNA repair)
COC(=O)CC/C(O)=C1\C(=O)CC(C)(C)CC1=Nc1ccccc1OC	DT40 TDP1 no CPT inconclusive, DT40 TDP1 CPT 23.1µM, ELG1 DNA repair inconclusive
O=C(NCc1ccncc1)C(=O)Nc1nc(C23CC4CC(CC(C4)C2)C3)cs1	DT40 TDP1 no CPT 20.6µM, DT40 TDP1 CPT 20.6µM, ELG1 DNA repair 18.4µM
O=C(CSc1nc2ccccc2nc1Cc1ccccc1)N1CCc2ccccc21	none (no result: IL-1B inflam inh, Gal4-VP16 FLuc, RORg inh, ELG1 DNA repair)
Nc1ccccc1NC1=CC(=O)CC(c2ccccc2)C1 (stereo not drawn)	none (no result: DT40 TDP1 no CPT, IL-1B inflam inh, DT40 TDP1 CPT)
CSC1=NC(NCCCO)c2c(sc3c2CC(C)(C)OC3)N1 (stereo not drawn)	DT40 TDP1 no CPT inconclusive, ELG1 DNA repair 20.6µM
COc1ccc(C(=O)N2CCC3(CCCN(Cc4ccccc4)C3)CC2)cc1	none (no result: IL-1B inflam inh, ELG1 DNA repair)
COc1cc2sc(-c3ccccc3OC)c(-c3ccc(OCCN4CCOCC4)cc3)c2cc1OC	DT40 TDP1 no CPT inconclusive, DT40 TDP1 CPT inconclusive, ELG1 DNA repair inconclusive (no result: Gal4-VP16 FLuc, RORg inh)
O=C(CSc1nc2c([nH]c3ccccc32)c(=O)n1-c1ccccc1F)Nc1cccc(C(F)(F)F)c1	DT40 TDP1 no CPT 16µM, DT40 TDP1 CPT 21µM (no result: IL-1B inflam inh, Gal4-VP16 FLuc, RORg inh, ELG1 DNA repair)
CCOc1ccc(NC(=O)CN2C(=O)NC(C)(c3ccc(OC(F)F)cc3)C2=O)cc1 (stereo not drawn)	DT40 TDP1 no CPT 23µM, IL-1B inflam inh -67, DT40 TDP1 CPT 18µM, ELG1 DNA repair inconclusive
CCc1cc2c(=O)n(CCC(C)C)c(=S)[nH]c2s1	DT40 TDP1 no CPT inconclusive, Gal4-VP16 FLuc 1.4µM, RORg inh 0.2µM, DT40 TDP1 CPT inconclusive, ELG1 DNA repair inconclusive
CCOc1ccccc1N(CC(=O)NCCSc1ccccn1)S(=O)(=O)c1ccc(C)cc1	DT40 TDP1 no CPT 21µM, DT40 TDP1 CPT inconclusive
CCOCCCNC(=O)CCn1nc(-c2ccc(Cl)cc2)ccc1=O	DT40 TDP1 CPT inconclusive, ELG1 DNA repair inconclusive
OC(CNC1CCCC1)COCCOc1ccc(Br)cc1 (stereo not drawn)	DT40 TDP1 no CPT inconclusive, IL-1B inflam inh -66, DT40 TDP1 CPT inconclusive
COc1ccc(N(C(=O)Cn2cnc3ccccc32)C(C(=O)NC2CCCCC2)c2ccccc2)cc1 (stereo not drawn)	DT40 TDP1 no CPT inconclusive, IL-1B inflam inh -75, DT40 TDP1 CPT 15µM
Cn1c(=O)c(C(=O)c2ccccc2)nc2ccccc21	none
CO[C@@H]1CN(C)C(=O)c2ccc(NC(C)=O)cc2OC[C@@H](C)N(C(=O)NC2CCCCC2)C[C@H]1C	none (no result: Gal4-VP16 FLuc, RORg inh, ELG1 DNA repair)
CCOc1ccccc1Nc1ccc2cc(S(=O)(=O)N3CCCCC3)ccc2n1	DT40 TDP1 no CPT 18µM, DT40 TDP1 CPT inconclusive (no result: IL-1B inflam inh, Gal4-VP16 FLuc, RORg inh, ELG1 DNA repair)
O=C1NC[C@H](CCCCN2CCN(CC3CCCCC3)C(=O)C2=O)N(Cc2ccccc2)C1=O	none (no result: Gal4-VP16 FLuc, RORg inh, ELG1 DNA repair)
CCOc1ccccc1N=CC1=C(O)CC(c2ccccc2)CC1=O (stereo not drawn)	DT40 TDP1 no CPT inconclusive, DT40 TDP1 CPT inconclusive
CCC(C(=O)OC)n1cnc2c(nnn2-c2ccc(C)cc2)c1=O (stereo not drawn)	DT40 TDP1 no CPT inconclusive, ELG1 DNA repair inconclusive
Cc1c(C(=O)NCCN2CCC(c3ccccc3)CC2)cnn1-c1nccc(-c2cccs2)n1	DT40 TDP1 no CPT inconclusive (no result: IL-1B inflam inh, Gal4-VP16 FLuc, RORg inh, ELG1 DNA repair)
Cc1nnc(N2CCN(C(=O)Nc3cc(F)ccc3F)CC2)c2nn(-c3ccc(Cl)cc3)c(C)c12	DT40 TDP1 no CPT 20.6µM, DT40 TDP1 CPT 20.6µM (no result: IL-1B inflam inh, Gal4-VP16 FLuc, RORg inh, ELG1 DNA repair)
